Assay results published in the supplement of paper PMC10849652.
About 7,900 targets were measured; listed, in parts, are those with a hit and a random draw of the rest. About 0.6% of all pairs of compound and target were hits. Values without a mark were called inactive.

Key:
Experiment in all cases: log2 fold change, soluble protein after heating vs DMSO (PISA); higher = thermal stabilisation; K562 cells, 10 uM, 30 min; active = over 0.2 and 3.5 SD of the protein, either way, in both replicates (recomputed)
bafetinib = compound: Cc1ccc(NC(=O)c2ccc(CN3CC[C@H](N(C)C)C3)c(C(F)(F)F)c2)cc1Nc1nccc(-c2cncnc2)n1 [bafetinib]
Method in brief: (§1)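 K562 cells at 2×10^6 cells/mL were exposed to 10 μM compound for 30 min, then aliquots were heated for 3 min across 48°C-58°C, pooled, and extracted in PBS containing 0.5% NP-40 at 4°C. The supernatant after 21,000xg for 90 min was taken as soluble protein and measured by TMTpro 16plex LC-MS/MS with channel sums equalised. Thermal stability is reported relative to control samples, with values from duplicates. Fold changes are given on a log2 scale.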

[1] = compound: Cc1cccc(CC(=O)N2CCc3c2ccc(-c2cn(C)c4ncnc(N)c24)c3F)n1
Method in brief: as §1

nilotinib = compound: Cc1cn(-c2cc(NC(=O)c3ccc(C)c(Nc4nccc(-c5cccnc5)n4)c3)cc(C(F)(F)F)c2)cn1 [nilotinib]
Method in brief: as §1

[2] = compound: Cc1nc(Nc2n[nH]c3c2CN(C(=O)N[C@H](CN(C)C)c2ccccc2)C3(C)C)c2sccc2n1
Method in brief: as §1

dasatinib = compound: Cc1nc(Nc2ncc(C(=O)Nc3c(C)cccc3Cl)s2)cc(N2CCN(CCO)CC2)n1 [dasatinib]
Method in brief: as §1

[3] = compound: Cc1ncc(-c2ccnc(Nc3ccc(S(C)(=O)=O)cc3)n2)n1C(C)C
Method in brief: as §1

[4] = compound: Cn1cc(-c2ccc3c(c2)CCN3C(=O)Cc2cccc(C(F)(F)F)c2)c2c(N)ncnc21
Method in brief: as §1

[5] = compound: Cn1cc(-c2ccc3nnc(C(F)(F)c4ccc5ncccc5c4)n3n2)cn1
Method in brief: as §1

tipifarnib = compound: Cn1cncc1[C@@](N)(c1ccc(Cl)cc1)c1ccc2c(c1)c(-c1cccc(Cl)c1)cc(=O)n2C [tipifarnib]
Method in brief: as §1

mubritinib = compound: FC(F)(F)c1ccc(/C=C/c2nc(COc3ccc(CCCCn4ccnn4)cc3)co2)cc1 [mubritinib]
Method in brief: as §1

WARS1 (UniProt G3V3P2)
log2 fold change (bafetinib): -0.076

VRK1 (UniProt Q99986)
log2 fold change (bafetinib): 0.035
log2 fold change [1]: 0.078
log2 fold change (nilotinib): -0.074
log2 fold change [2]: 0.542 (active)
log2 fold change (dasatinib): -0.224
log2 fold change [3]: 0.164
log2 fold change [4]: 0.057
log2 fold change [5]: 0.028
log2 fold change (tipifarnib): -0.041
log2 fold change (mubritinib): 0.008

VPS53 isoform 4 (UniProt Q5VIR6)
log2 fold change (bafetinib): -0.04
log2 fold change [1]: 0.036
log2 fold change (nilotinib): -0.1
log2 fold change [2]: -0.148
log2 fold change (dasatinib): -0.087
log2 fold change [3]: 0.037
log2 fold change [4]: -0.035
log2 fold change [5]: -0.027
log2 fold change (tipifarnib): -0.061
log2 fold change (mubritinib): 0.003

TNPO3 (UniProt Q9Y5L0)
log2 fold change (bafetinib): -0.057
log2 fold change [1]: 0.041
log2 fold change (nilotinib): -0.052
log2 fold change [2]: -0.123
log2 fold change (dasatinib): -0.103
log2 fold change [3]: -0.028
log2 fold change [4]: -0.001
log2 fold change [5]: -0.014
log2 fold change (tipifarnib): -0.121
log2 fold change (mubritinib): 0.061

VARS2, A0A0G2JL52
log2 fold change (bafetinib): -0.051
log2 fold change [1]: 0
log2 fold change (nilotinib): -0.043
log2 fold change [2]: 0.012
log2 fold change (dasatinib): 0.009
log2 fold change [3]: 0.003
log2 fold change [4]: 0.037
log2 fold change [5]: -0.021
log2 fold change (tipifarnib): -0.01
log2 fold change (mubritinib): -0.049

XPNPEP3 (UniProt Q9NQH7)
log2 fold change (bafetinib): -0.06
log2 fold change [1]: 0.008
log2 fold change (nilotinib): -0.034
log2 fold change [2]: 0.027
log2 fold change (dasatinib): 0.021
log2 fold change [3]: -0.041
log2 fold change [4]: 0.092
log2 fold change [5]: -0.031
log2 fold change (tipifarnib): -0.065
log2 fold change (mubritinib): 0.02

TNPO1 (UniProt Q92973)
UniProt Q92973, sequence (Q92973 whole entry, looked up): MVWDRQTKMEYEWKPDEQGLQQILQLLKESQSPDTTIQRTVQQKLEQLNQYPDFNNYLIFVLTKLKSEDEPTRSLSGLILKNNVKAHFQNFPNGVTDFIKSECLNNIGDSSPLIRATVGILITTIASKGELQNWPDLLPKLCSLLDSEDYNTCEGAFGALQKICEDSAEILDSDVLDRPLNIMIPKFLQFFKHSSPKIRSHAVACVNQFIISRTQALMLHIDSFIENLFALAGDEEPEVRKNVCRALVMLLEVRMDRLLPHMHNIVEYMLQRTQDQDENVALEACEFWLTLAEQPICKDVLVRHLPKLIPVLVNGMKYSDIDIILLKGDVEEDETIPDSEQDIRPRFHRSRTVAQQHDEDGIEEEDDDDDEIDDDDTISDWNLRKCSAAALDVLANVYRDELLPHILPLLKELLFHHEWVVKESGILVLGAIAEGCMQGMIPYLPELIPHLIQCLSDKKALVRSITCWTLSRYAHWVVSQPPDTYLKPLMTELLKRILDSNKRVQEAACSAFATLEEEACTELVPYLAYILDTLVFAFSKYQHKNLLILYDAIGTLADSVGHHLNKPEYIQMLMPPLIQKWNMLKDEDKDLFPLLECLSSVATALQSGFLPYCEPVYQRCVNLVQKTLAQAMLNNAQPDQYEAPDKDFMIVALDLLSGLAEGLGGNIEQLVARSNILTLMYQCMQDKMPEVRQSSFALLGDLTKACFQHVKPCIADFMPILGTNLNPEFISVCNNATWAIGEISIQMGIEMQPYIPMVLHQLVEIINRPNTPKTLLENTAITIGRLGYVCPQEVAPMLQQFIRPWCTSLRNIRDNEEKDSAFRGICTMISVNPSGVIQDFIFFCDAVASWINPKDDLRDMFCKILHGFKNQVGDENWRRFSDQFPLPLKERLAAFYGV
log2 fold change (bafetinib): -0.104
log2 fold change [1]: 0.022
log2 fold change (nilotinib): -0.037
log2 fold change [2]: -0.128
log2 fold change (dasatinib): -0.067
log2 fold change [3]: -0.079
log2 fold change [4]: -0.034
log2 fold change [5]: 0.009
log2 fold change (tipifarnib): -0.026
log2 fold change (mubritinib): 0.005

TXN2 (UniProt Q99757)
log2 fold change (bafetinib): -0.105
log2 fold change [1]: -0.104
log2 fold change (nilotinib): 0.034
log2 fold change [2]: -0.005
log2 fold change (dasatinib): 0.083
log2 fold change [3]: -0.048
log2 fold change [4]: 0.227
log2 fold change [5]: 0.013
log2 fold change (tipifarnib): 0.059
log2 fold change (mubritinib): 0.009

TMEM87B (UniProt Q96K49)
log2 fold change (bafetinib): -0.138
log2 fold change [1]: 0.015
log2 fold change (nilotinib): 0.037
log2 fold change [2]: -0.072
log2 fold change (dasatinib): 0.002
log2 fold change [3]: 0.05
log2 fold change [4]: -0.077
log2 fold change [5]: -0.08
log2 fold change (tipifarnib): 0.069
log2 fold change (mubritinib): 0.006

VPS41 (UniProt P49754)
log2 fold change (bafetinib): -0.134
log2 fold change [1]: 0.034
log2 fold change (nilotinib): -0.012
log2 fold change [2]: -0.039
log2 fold change (dasatinib): -0.094
log2 fold change [3]: -0.03
log2 fold change [4]: 0
log2 fold change [5]: 0.013
log2 fold change (tipifarnib): -0.084
log2 fold change (mubritinib): 0.08

TRAM1 (UniProt Q15629)
UniProt Q15629, sequence (Q15629 whole entry, looked up): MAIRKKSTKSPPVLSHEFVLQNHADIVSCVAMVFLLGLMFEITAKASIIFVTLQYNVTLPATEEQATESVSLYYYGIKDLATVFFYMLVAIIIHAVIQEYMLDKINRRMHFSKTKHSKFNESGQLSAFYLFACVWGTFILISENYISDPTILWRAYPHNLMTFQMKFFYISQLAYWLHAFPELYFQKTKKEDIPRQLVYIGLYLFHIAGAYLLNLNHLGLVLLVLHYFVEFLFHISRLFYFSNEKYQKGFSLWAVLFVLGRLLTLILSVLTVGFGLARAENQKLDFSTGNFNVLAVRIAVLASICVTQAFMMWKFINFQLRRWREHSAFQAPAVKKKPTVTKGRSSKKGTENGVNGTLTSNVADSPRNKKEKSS
log2 fold change (bafetinib): -0.152
log2 fold change [1]: 0.117
log2 fold change (nilotinib): -0.075
log2 fold change [2]: 0.074
log2 fold change (dasatinib): -0.138
log2 fold change [3]: 0.072
log2 fold change [4]: -0.07
log2 fold change [5]: 0.02
log2 fold change (tipifarnib): -0.152
log2 fold change (mubritinib): -0.022

VRK2 (UniProt Q86Y07)
log2 fold change (bafetinib): 0.033
log2 fold change [1]: 0.081
log2 fold change (nilotinib): -0.062
log2 fold change [2]: 0.414 (active)
log2 fold change (dasatinib): 0.011
log2 fold change [3]: 0.033
log2 fold change [4]: 0.129
log2 fold change [5]: -0.066
log2 fold change (tipifarnib): -0.057
log2 fold change (mubritinib): 0.006

UTP4 (UniProt Q969X6)
log2 fold change (bafetinib): -0.04
log2 fold change [1]: -0.013
log2 fold change (nilotinib): 0.021
log2 fold change [2]: 0.035
log2 fold change (dasatinib): 0.039
log2 fold change [3]: 0.143
log2 fold change [4]: -0.042
log2 fold change [5]: -0.014
log2 fold change (tipifarnib): 0.058
log2 fold change (mubritinib): -0.025

UBE2J1 (UniProt Q9Y385)
UniProt Q9Y385, sequence (Q9Y385 whole entry, looked up): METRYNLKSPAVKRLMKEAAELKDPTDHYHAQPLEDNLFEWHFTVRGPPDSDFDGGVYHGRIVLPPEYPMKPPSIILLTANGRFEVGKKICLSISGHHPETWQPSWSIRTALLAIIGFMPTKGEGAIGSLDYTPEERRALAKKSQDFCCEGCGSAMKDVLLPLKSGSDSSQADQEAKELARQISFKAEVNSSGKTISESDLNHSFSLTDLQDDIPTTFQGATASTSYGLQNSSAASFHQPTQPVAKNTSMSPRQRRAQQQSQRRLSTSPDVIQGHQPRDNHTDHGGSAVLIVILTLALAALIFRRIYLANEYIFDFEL
log2 fold change (bafetinib): 0.108
log2 fold change [1]: 0.023
log2 fold change (nilotinib): -0.076
log2 fold change [2]: -0.09
log2 fold change (dasatinib): -0.028
log2 fold change [3]: -0.189
log2 fold change [4]: -0.053
log2 fold change [5]: 0.003
log2 fold change (tipifarnib): -0.056
log2 fold change (mubritinib): 0.132

WARS2 (UniProt Q9UGM6)
UniProt Q9UGM6, sequence (Q9UGM6 whole entry, looked up): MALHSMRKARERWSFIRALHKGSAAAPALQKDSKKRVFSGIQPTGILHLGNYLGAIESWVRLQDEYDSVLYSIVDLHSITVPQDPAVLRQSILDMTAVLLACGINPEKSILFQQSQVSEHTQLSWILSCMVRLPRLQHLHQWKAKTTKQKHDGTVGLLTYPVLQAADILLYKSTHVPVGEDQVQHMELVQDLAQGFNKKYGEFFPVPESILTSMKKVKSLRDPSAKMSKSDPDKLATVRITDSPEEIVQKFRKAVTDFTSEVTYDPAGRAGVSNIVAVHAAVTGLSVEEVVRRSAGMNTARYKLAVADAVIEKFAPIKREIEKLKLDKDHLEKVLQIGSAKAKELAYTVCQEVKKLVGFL
log2 fold change (bafetinib): -0.183
log2 fold change [1]: 0.016
log2 fold change (nilotinib): -0.086
log2 fold change [2]: -0.008
log2 fold change (dasatinib): -0.147
log2 fold change [3]: 0.047
log2 fold change [4]: 0.022
log2 fold change [5]: -0.056
log2 fold change (tipifarnib): -0.046
log2 fold change (mubritinib): -0.569 (active)

USP14 (UniProt P54578)
log2 fold change (bafetinib): -0.03
log2 fold change [1]: 0.012
log2 fold change (nilotinib): -0.006
log2 fold change [2]: -0.026
log2 fold change (dasatinib): -0.087
log2 fold change [3]: 0.015
log2 fold change [4]: -0.001
log2 fold change [5]: -0.065
log2 fold change (tipifarnib): -0.067
log2 fold change (mubritinib): 0.029

TXNL4B (UniProt Q9NX01)
UniProt Q9NX01, sequence (Q9NX01 whole entry, looked up): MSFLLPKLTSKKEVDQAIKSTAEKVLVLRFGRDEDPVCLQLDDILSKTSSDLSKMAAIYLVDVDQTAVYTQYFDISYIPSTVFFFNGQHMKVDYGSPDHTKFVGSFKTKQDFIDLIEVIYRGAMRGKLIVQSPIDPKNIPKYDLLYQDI
log2 fold change (bafetinib): -0.1
log2 fold change [1]: 0.005
log2 fold change (nilotinib): 0.003
log2 fold change [2]: -0.041
log2 fold change (dasatinib): -0.042
log2 fold change [3]: 0.01
log2 fold change [4]: 0.007
log2 fold change [5]: 0.028
log2 fold change (tipifarnib): 0.008
log2 fold change (mubritinib): 0.17

TRAPPC3 (UniProt O43617)
log2 fold change (bafetinib): -0.033
log2 fold change [1]: 0.003
log2 fold change (nilotinib): -0.007
log2 fold change [2]: -0.023
log2 fold change (dasatinib): -0.021
log2 fold change [3]: -0.001
log2 fold change [4]: 0.025
log2 fold change [5]: 0.041
log2 fold change (tipifarnib): -0.047
log2 fold change (mubritinib): 0.035

UBE4B isoform 4 (UniProt O95155)
log2 fold change (bafetinib): -0.003
log2 fold change [1]: 0.053
log2 fold change (nilotinib): -0.051
log2 fold change [2]: -0.011
log2 fold change (dasatinib): -0.069
log2 fold change [3]: -0.024
log2 fold change [4]: -0.019
log2 fold change [5]: -0.011
log2 fold change (tipifarnib): -0.024
log2 fold change (mubritinib): 0.032

TYW1 (UniProt Q9NV66)
log2 fold change (bafetinib): -0.003
log2 fold change [1]: 0.033
log2 fold change (nilotinib): -0.107
log2 fold change [2]: -0.005
log2 fold change (dasatinib): 0.015
log2 fold change [3]: 0.04
log2 fold change [4]: -0.001
log2 fold change [5]: -0.085
log2 fold change (tipifarnib): -0.041
log2 fold change (mubritinib): -0.075

TMEM208 (UniProt Q9BTX3)
log2 fold change (bafetinib): -0.131
log2 fold change [1]: 0.097
log2 fold change (nilotinib): -0.101
log2 fold change [2]: 0.092
log2 fold change (dasatinib): -0.19
log2 fold change [3]: 0.185
log2 fold change [4]: -0.024
log2 fold change [5]: 0.01
log2 fold change (tipifarnib): -0.223
log2 fold change (mubritinib): 0.062

VWA3B isoform 6 (UniProt Q502W6)
UniProt Q502W6, sequence (Q502W6 whole entry, looked up): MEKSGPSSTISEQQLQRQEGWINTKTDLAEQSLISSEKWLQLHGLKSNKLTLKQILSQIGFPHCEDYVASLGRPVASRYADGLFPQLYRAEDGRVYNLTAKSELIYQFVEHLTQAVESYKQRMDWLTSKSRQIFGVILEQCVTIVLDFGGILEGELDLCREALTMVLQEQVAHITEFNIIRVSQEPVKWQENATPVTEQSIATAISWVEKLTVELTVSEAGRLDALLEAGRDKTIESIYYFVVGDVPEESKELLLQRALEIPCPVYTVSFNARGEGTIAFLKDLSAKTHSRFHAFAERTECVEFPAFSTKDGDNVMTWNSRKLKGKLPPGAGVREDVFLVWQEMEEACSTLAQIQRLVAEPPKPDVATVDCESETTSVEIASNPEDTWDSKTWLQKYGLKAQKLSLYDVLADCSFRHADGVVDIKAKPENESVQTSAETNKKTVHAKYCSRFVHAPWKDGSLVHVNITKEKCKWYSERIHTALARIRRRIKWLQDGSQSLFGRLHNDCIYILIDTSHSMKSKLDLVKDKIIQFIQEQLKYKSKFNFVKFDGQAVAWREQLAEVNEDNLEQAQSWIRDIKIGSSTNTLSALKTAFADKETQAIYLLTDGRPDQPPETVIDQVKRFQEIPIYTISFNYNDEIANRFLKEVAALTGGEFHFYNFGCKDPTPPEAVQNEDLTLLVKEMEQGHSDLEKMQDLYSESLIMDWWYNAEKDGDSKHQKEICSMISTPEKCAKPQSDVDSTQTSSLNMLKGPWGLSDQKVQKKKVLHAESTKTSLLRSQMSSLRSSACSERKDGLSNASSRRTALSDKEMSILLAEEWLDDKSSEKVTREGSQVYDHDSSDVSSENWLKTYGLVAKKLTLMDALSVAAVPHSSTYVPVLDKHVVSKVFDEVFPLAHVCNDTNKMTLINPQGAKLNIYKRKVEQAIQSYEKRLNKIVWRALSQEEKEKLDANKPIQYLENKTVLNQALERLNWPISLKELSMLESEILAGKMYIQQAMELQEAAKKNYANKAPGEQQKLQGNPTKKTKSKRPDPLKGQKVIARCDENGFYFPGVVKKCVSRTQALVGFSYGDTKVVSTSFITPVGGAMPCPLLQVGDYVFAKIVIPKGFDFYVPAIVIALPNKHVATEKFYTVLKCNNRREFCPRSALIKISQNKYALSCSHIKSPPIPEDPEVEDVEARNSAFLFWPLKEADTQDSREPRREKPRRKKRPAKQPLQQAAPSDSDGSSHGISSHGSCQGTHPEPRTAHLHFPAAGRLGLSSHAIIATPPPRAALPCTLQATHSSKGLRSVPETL
log2 fold change (bafetinib): 0.074
log2 fold change [1]: 0.024
log2 fold change (nilotinib): -0.128
log2 fold change [2]: 0.075
log2 fold change (dasatinib): 0.148
log2 fold change [3]: -0.129
log2 fold change [4]: 0.045
log2 fold change [5]: 0.003
log2 fold change (tipifarnib): 0.047
log2 fold change (mubritinib): 0.014

TPP1 (UniProt O14773)
log2 fold change (bafetinib): -0.48 (active)
log2 fold change [1]: 0.007
log2 fold change (nilotinib): 0.008
log2 fold change [2]: -0.031
log2 fold change (dasatinib): -0.051
log2 fold change [3]: 0.022
log2 fold change [4]: -0.025
log2 fold change [5]: 0
log2 fold change (tipifarnib): 0.049
log2 fold change (mubritinib): -0.001

WASHC5 (UniProt Q12768)
log2 fold change (bafetinib): -0.052
log2 fold change [1]: 0.044
log2 fold change (nilotinib): -0.046
log2 fold change [2]: -0.001
log2 fold change (dasatinib): -0.112
log2 fold change [3]: -0.004
log2 fold change [4]: 0.005
log2 fold change [5]: 0.086
log2 fold change (tipifarnib): -0.001
log2 fold change (mubritinib): 0.027

TNFRSF10A (UniProt O00220)
log2 fold change (bafetinib): -0.044
log2 fold change [1]: -0.051
log2 fold change (nilotinib): 0.061
log2 fold change [2]: -0.055
log2 fold change (dasatinib): -0.015
log2 fold change [3]: 0.058
log2 fold change [4]: -0.082
log2 fold change [5]: -0.005
log2 fold change (tipifarnib): -0.054
log2 fold change (mubritinib): -0.05

TMEM268 isoform 3 (UniProt Q5VZI3)
log2 fold change (bafetinib): 0.318
log2 fold change [1]: -0.096
log2 fold change (nilotinib): 0.008
log2 fold change [2]: -0.005
log2 fold change (dasatinib): -0.194
log2 fold change [3]: 0.165
log2 fold change [4]: 0.112
log2 fold change [5]: 0.014
log2 fold change (tipifarnib): 0.003
log2 fold change (mubritinib): 0.109

XRCC5 (UniProt P13010)
log2 fold change (bafetinib): 0.083
log2 fold change [1]: 0.07
log2 fold change (nilotinib): -0.12
log2 fold change [2]: -0.405
log2 fold change (dasatinib): -0.118
log2 fold change [3]: -0.243
log2 fold change [4]: 0.105
log2 fold change [5]: 0.123
log2 fold change (tipifarnib): -0.082
log2 fold change (mubritinib): -0.014

WDR62 isoform 4 (UniProt O43379)
log2 fold change (bafetinib): -0.193
log2 fold change [1]: 0.016
log2 fold change (nilotinib): -0.149
log2 fold change [2]: -0.041
log2 fold change (dasatinib): -0.107
log2 fold change [3]: -0.083
log2 fold change [4]: 0.009
log2 fold change [5]: 0.032
log2 fold change (tipifarnib): 0.002
log2 fold change (mubritinib): 0.024

TUT4 (UniProt Q5TAX3)
UniProt Q5TAX3, sequence (Q5TAX3 whole entry, looked up): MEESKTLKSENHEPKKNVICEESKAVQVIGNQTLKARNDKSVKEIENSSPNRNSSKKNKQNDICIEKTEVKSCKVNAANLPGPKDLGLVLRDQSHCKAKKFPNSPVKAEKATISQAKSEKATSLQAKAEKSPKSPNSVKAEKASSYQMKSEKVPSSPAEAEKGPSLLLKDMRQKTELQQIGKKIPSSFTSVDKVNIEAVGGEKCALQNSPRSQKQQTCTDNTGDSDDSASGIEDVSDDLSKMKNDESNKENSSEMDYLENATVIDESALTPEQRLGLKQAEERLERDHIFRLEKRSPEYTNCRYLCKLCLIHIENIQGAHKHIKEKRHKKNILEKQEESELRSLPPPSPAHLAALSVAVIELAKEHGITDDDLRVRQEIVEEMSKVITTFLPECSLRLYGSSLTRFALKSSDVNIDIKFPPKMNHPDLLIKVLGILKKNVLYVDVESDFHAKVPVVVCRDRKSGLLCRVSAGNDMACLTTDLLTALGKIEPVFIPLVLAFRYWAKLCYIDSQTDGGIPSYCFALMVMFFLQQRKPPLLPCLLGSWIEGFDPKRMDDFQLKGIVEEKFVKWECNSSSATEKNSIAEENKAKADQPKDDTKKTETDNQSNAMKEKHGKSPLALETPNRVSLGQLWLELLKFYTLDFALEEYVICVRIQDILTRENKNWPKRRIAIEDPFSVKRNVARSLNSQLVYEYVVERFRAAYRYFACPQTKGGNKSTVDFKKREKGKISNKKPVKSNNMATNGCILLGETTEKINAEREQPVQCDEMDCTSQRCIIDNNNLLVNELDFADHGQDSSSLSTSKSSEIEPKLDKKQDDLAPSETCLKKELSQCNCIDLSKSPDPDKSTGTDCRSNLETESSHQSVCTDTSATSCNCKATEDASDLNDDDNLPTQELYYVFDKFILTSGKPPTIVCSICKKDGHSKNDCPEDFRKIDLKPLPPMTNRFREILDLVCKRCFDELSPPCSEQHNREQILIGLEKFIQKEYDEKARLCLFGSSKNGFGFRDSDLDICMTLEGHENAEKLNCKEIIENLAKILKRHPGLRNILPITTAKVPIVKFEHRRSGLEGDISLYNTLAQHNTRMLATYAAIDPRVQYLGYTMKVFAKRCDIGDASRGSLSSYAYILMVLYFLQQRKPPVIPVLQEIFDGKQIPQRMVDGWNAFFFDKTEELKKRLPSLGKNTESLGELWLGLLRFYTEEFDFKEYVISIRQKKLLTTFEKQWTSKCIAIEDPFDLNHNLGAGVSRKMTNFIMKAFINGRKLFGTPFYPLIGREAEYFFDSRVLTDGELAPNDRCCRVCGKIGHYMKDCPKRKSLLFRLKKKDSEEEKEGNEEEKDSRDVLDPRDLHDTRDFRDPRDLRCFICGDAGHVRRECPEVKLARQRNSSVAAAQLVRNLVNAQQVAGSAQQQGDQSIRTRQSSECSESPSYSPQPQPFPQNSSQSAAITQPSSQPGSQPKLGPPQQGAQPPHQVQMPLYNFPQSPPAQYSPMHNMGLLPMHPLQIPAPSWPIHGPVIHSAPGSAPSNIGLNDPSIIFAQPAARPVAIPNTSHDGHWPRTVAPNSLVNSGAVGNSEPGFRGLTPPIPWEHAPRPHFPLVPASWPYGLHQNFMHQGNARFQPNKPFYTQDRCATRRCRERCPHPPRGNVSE
log2 fold change (bafetinib): -0.281
log2 fold change [1]: 0.074
log2 fold change (nilotinib): -0.153
log2 fold change [2]: 0.01
log2 fold change (dasatinib): -0.105
log2 fold change [3]: -0.116
log2 fold change [4]: -0.097
log2 fold change [5]: -0.066
log2 fold change (tipifarnib): -0.049
log2 fold change (mubritinib): -0.01

WDR4 isoform 3 (UniProt P57081)
log2 fold change (bafetinib): 0.125
log2 fold change [1]: 0.057

TRAPPC6B (UniProt Q86SZ2)
log2 fold change (bafetinib): -0.005
log2 fold change [1]: -0.024
log2 fold change (nilotinib): -0.008
log2 fold change [2]: -0.027
log2 fold change (dasatinib): -0.042
log2 fold change [3]: 0.021
log2 fold change [4]: 0.024
log2 fold change [5]: 0.04
log2 fold change (tipifarnib): -0.028
log2 fold change (mubritinib): 0.045
